Experimental data published in PubChem BioAssay (NCATS).
A number with no mark means an inactive call. For some assays here: Entries with a potency or affinity are not part of this list. Activity calls are given as the source filed them. How the calls were made is not given here.

How the values were obtained:
[1] = Ebola virus entry assay, green fluorescence channel
[2] = Ebola virus entry assay, ratio channel
[3] = Ebola virus entry assay, green channel fluorescence
Wherever efficacy is given: 0% is about no effect.

SMILES	efficacy [1] [%]	outcome [2]	outcome [3]
Nc1ccc(S(=O)(=O)NC(=O)c2ccccc2)cc1	-38.1	inactive	inactive
O=C(CN1CCNCC1)NC1CCCCC1	48.3	inactive	inactive
NCCS(=O)(=O)O	39.2	inactive	inactive
CCN(CC)CCNC(=O)c1ccc(N)cc1	-17.1	inactive	inactive
OC[C@H]1O[C@@H](Oc2ccc(O)cc2)[C@H](O)[C@@H](O)[C@@H]1O	-11.6	inactive	inactive
Cc1c(NC(C)C)c(=O)n(-c2ccccc2)n1C	-14.1	inactive	inactive
C/C(=C(\CCO)SS/C(CCO)=C(\C)N(C=O)Cc1cnc(C)nc1N)N(C=O)Cc1cnc(C)nc1N	-13	inactive	inactive
O=C(O)c1ccc(S(=O)(=O)N(Cl)Cl)cc1	-27.5	inactive	inactive
COP(=S)(OC)Oc1ccc(S(=O)(=O)N(C)C)cc1	-33.6	inactive	inactive
CC(CC(C#N)(c1ccccc1)C(C)C)N(C)C (stereo not given)	-15	inactive	inactive
Nc1ccc([N+](=O)[O-])c(C(F)(F)F)c1	-37.2	inactive	inactive
CC1CCc2c(N3CCC(O)CC3)c(F)cc3c(=O)c(C(=O)O)cn1c23 (stereo not given)	-9.77	inactive	inactive
O=C(CCCl)NCc1ccccc1	-26.1	inactive	inactive
CCOC(=O)c1cnc2c(cnn2CC)c1NN=C(C)C	-8.64	inactive	inactive
COc1cc(C(=O)OC(COCCC(C)C)CN2CCOCC2)cc(OC)c1OC (stereo not given)	27.7	inactive	inactive
CC(C)(C)NCC(O)c1cc(Cl)c(N)c(C(F)(F)F)c1 (stereo not given)	12.5	inactive	inactive
ClCCN1CCCC1	-44.4	inactive	inactive
Cc1cccc(C)c1OCC(=O)N[C@@H](Cc1ccccc1)[C@@H](O)C[C@H](Cc1ccccc1)NC(=O)[C@H](C(C)C)N1CCCNC1=O	20.6	inactive	inactive
C=CCN1C[C@H](C)N([C@H](c2ccc(C(=O)N(CC)CC)cc2)c2cccc(OC)c2)C[C@H]1C	-18.5	inactive	inactive
CN(C)CCOC(=O)C(c1ccccc1)C1(O)CCCC1 (stereo not given)	15.2	inactive	inactive
CNC(C)(C)Cc1ccccc1	-14.9	inactive	inactive

SMILES	efficacy [1] [%]	outcome [2]	outcome [3]
Cc1ncc([N+](=O)[O-])n1CC(C)O (stereo not given)	-13.9	inactive	inactive
C[N+](C)(C)CCCCCC[N+](C)(C)C	-15	inactive	inactive
Nc1ccc(S(=O)(=O)NCc2ccccc2)cc1	27.6	inactive	inactive
Nc1ccc(C(=O)O)cc1	-10.9	inactive	inactive
c1ccc2sc(SSc3nc4ccccc4s3)nc2c1	-14.3	inactive	inactive
O=C(O)c1cc(O)c(O)c(O)c1	15.2	inactive	inactive
Cc1ccc(C(=O)c2ccc(CC(=O)O)n2C)cc1	11.5	inactive	inactive
Cc1nc(-c2ccc(Cl)cc2)oc1COC(C)(C)C(=O)O	-18.2	inactive	inactive
NC(=O)c1cccnc1	-19.3	inactive	inactive
CC(C)NNC(=O)c1ccncc1	-20.5	inactive	inactive
O=c1cc(O)c(Cl)c[nH]1	-17.7	inactive	inactive
CC(=O)NCCCCCC(=O)O	-20.5	inactive	inactive
CN1CCN(c2c(F)cc3c(=O)c(C(=O)O)cn4c3c2SCC4)CC1	-11.6	inactive	inactive
Cc1ncc([N+](=O)[O-])n1CC(O)CCl (stereo not given)	-16.3	inactive	inactive
CCn1nc(C(=O)O)c(=O)c2cc3c(cc21)OCO3	37.2	inactive	inactive
O=C1OC(CCN2CCCCC2)OC1(c1ccccc1)c1ccccc1 (stereo not given)	-23.4	inactive	inactive
CC(=O)NC(=O)c1ccccc1O	-28.5	inactive	inactive
NC(=O)N[C@@H](CCC(=O)O)C(=O)O	-11.5	inactive	inactive
CCN1CCC[C@H]1CNC(=O)c1c(OC)ccc(Br)c1OC	-13.7	inactive	inactive
CSCC[C@H](NC(=O)[C@H](Cc1c[nH]c2ccccc12)NC(=O)CCNC(=O)OC(C)(C)C)C(=O)N[C@@H](CC(=O)O)C(=O)N[C@@H](Cc1ccccc1)C(N)=O	9.45		inactive
O=C(O)c1cc(-c2ccccc2)nc2ccccc12	-14.9	inactive	inactive
